TGFb inhibitor: qHTS for Inhibitors of TGF-b; Potency, µM (top dose mostly 46.1 µM), for inactives: top-dose activity, negative = inhibition, hits mostly inhibitors; HepG2 CAGA-GFP TGF-b/SMAD3 reporter, GFP fluorescence, 18 h; TGF-beta stimulated, 500 pg/mL final; AID 588855, 2011; 410,000 compounds, 1.2% hits; also: potency is read from the fitted curve at half-maximal effect; % is scaled to controls: 0 for no effect and ±100 for the full control effect; nearly all actives have a fitted effect of over 65% in size
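HEPG2 CAGA-GFP, 1000 cells/well; 2 h settle, 37 C; cpd via pin tool; TGF-b 500 pg/mL final; 18 h, 37 C; GFP imaging ex488/em500-530; %Activity normalised to -TGF-b and +DMSO controls; CRC fit, curve class.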
TDP1 cell noCPT: qHTS for Inhibitors of human tyrosyl-DNA phosphodiesterase 1 (TDP1): qHTS in cells in absence of CPT | DT40 Tdp1-/- hTDP1 cells, no CPT, ATP luminescence, 48 h | Potency, µM (titrated, usually from 46.2 µM), without a hit: top-dose activity change, negative = growth inhibition, most hits filed as inhibitors | 420,000 compounds, 15% hits; also: potency is read from the fitted curve at half-maximal effect; % is scaled to controls: 0 for no effect and ±100 for the full control effect; nearly all actives have a fitted effect of over 55% in size
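A cellular qHTS used chicken DT40 cells lacking endogenous Tdp1 but carrying stably transfected human TDP1. Compounds were applied without camptothecin, and cell growth kinetics were judged by ATP-dependent luminescence after ≥48 hr.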
HepG2 tox: qHTS for Inhibitors of TGF-b: Cytotox Counterscreen; AID 588856, 2011; HepG2 CAGA-GFP viability, ATP luminescence, 18 h; 410,000 compounds, 0.76% hits; Potency, µM (doses to about 46.1 µM), for the others: at the top dose activity change, negative = cytotoxicity, usual class: cytotoxic; also: potency is read from the fitted curve at half-maximal effect
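HepG2 CAGA-GFP cells (1000/well, DMEM with 1% FBS) received compound, then TGF-beta at 500 pg/mL final, and were incubated 18 hours at 37 degrees C. Viability was read by CellTiter-Glo luminescence. Media-only wells were set as complete cell-killing and DMSO as no toxicity.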
TDP1 block: qHTS Assay for Inhibitors of Tyrosyl-DNA Phosphodiesterase (TDP1); 350,000 compounds, 0.28% hits; Tyrosyl-DNA phosphodiesterase 1 (Homo sapiens), Q9NUW8; AID 485290, 2010; recombinant TDP1, AlphaScreen DNA substrate cleavage; Potency, µM (top dose mostly 130 µM), without a hit: top-dose activity change, negative = inhibition, hits mostly inhibitors; also: potency is read from the fitted curve at half-maximal effect; % is scaled to controls: 0 for no effect and ±100 for the full control effect; nearly all actives have a fitted effect of over 40% in size
Target sequence (Q9NUW8 whole entry, looked up): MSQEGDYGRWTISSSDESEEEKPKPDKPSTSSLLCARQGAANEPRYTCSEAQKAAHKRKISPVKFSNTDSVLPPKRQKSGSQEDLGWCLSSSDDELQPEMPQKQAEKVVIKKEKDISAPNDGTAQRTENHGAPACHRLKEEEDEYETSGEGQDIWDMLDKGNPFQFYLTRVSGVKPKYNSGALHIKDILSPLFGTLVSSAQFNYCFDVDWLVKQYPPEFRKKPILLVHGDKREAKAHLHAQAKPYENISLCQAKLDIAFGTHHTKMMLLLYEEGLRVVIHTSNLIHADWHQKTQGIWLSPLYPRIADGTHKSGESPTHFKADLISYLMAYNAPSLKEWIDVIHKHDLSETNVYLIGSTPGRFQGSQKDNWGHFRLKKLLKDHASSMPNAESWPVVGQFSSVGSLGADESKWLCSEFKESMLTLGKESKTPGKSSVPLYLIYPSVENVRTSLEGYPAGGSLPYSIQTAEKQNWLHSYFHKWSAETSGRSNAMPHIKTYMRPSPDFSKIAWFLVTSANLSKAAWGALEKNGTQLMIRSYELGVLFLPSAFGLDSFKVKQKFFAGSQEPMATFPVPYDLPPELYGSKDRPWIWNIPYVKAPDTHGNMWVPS
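Tdp1 1 nM final; 15 min RT w/ cpd; substrate 15 nM, 5 min; beads 10 ug/ml, 10 min; AlphaScreen read. Neg ctrl: no enzyme.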
IL-1B inflam inh: qHTS for Inhibitors of Inflammasome Signaling: IL-1-beta AlphaLISA Primary Screen; THP-1 LPS/ATP IL-1B secretion, AlphaLISA, 16 h; active compounds read low; activity change, % at 57.5 µM; 360,000 compounds, 4.7% hits; in the data active = activity change below about -50%; inconclusive = mostly about -30% to -49%; also: % is scaled to controls: 0 for no effect and ±100 for the full control effect
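Secreted IL-1B measured by AlphaLISA bead assay after 16 h compound exposure of THP-1 cells; compounds (final up to 57.5 uM) added 1 h before LPS (250 ng/mL) and ATP (1.25 mM) stimulation; lower signal means less secretion.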
DT40 TDP1 CPT: qHTS for Inhibitors of human tyrosyl-DNA phosphodiesterase 1 (TDP1): qHTS in cells in presence of CPT | chicken DT40 Tdp1-/-;hTDP1 cells + 20 nM CPT, ATP luminescence, 48 h | Potency, µM (titrated, usually from 46.2 µM), inactives show top-dose activity change, negative = growth inhibition, hits mostly inhibitors | 420,000 compounds, 12% hits | AID 686979, 2013; also: potency is read from the fitted curve at half-maximal effect; % is scaled to controls: 0 for no effect and ±100 for the full control effect; nearly all actives have a fitted effect of over 55% in size
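Chicken DT40 Tdp1-/- cells complemented with human TDP1, 400 cells/well, exposed to compounds plus 20 nM camptothecin for at least 48 h at 37 C; viability read as ATP content by CellTiter-Glo luminescence.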
* hit, by the source's call; i = inactive; ? = inconclusive; . = no result given; [ ] = remark or other dose. Most compounds without a hit are left out; they make up all but 18% or so of the library. Unless noted, calls follow the shape of the dose curve; as a rule, active = well fitted curve in the direction sought with a large enough effect; inconclusive = small, poorly fitted or top-dose-only effect, or another doubt; inactive = no such curve, though single readings can be large; an effect the other way counts as inactive or inconclusive.

SMILES	TGFb inhibitor	TDP1 cell noCPT	HepG2 tox	TDP1 block	IL-1B inflam inh	DT40 TDP1 CPT
Cc1n(-c2ccccc2)c2ccc(Cl)cc2[n+]1CCO	0%	-10%	1%	3%	-10	11%
Cn1cnnc1SCC(=O)Nc1cc(C(=O)O)cc(C(=O)O)c1	10%	0%	9%	-7%	.	-16%
COc1ccc(CCNC(=O)C2CCCN(S(C)(=O)=O)C2)cc1 (configuration not stated)	-9%	-10%	1%	.	33	0%
CCOc1ccccc1Nc1nc(N)nc(CN(C)C2CCCCC2)n1	4%	?	-9%	4%	-22	?
CC(C)Cc1ccc(S(=O)(=O)Nc2cccnc2)cc1	-25%	?	-24%	.	55	?
COc1ccc(/C=N/NC(=O)c2c(C)nc3ccc(Cl)cn23)cc1OC	-4%	8.2µM*	2%	.	49	12µM*
Cc1cc(C)nc(-c2cccc3c2OC(CNC(=O)c2ccc(Cn4nc(C)cc4C)cc2)C3)n1 (configuration not stated)	.	-22%	.	.	.	26%[9.04 µM]
CCc1ccc(C(O)c2ncc(-c3ccccc3C)[nH]2)cc1 (configuration not stated)	8%	?	-17%	.	?	?
O=C(NCC1CCCO1)C(c1ccc(F)cc1)N(CC1CCCO1)C(=O)c1ccc(-c2ccccc2)[nH]1 (configuration not stated)	1%	?	5%	2%	-8	-11%
Cc1cc(Cn2nnc(-c3ccc(Br)cc3)n2)cc(C)c1O	?	?	-59%	0%	0	?
O=[N+]([O-])c1ccc(Cl)c(/C=N/n2c(-c3ccncc3)n[nH]c2=S)c1	0%	?	-43%	-4%	39	18µM*
CCCC12CN3CC(CCC)(CN(C1)C3c1ccc(OC(C)C)cc1)C2=O (configuration not stated)	-2%	16µM*	-20%	.	.	?
CN(C)S(=O)(=O)c1ccc(NC(=O)CSc2nnc(-c3ccco3)o2)cc1	6%	18%	0%	1%	11	7%
Cc1cccc(C)c1NC(=O)CCCSc1nnc(-c2ccc(Cl)cc2)n1-c1ccccc1	?	16µM*	-19%	-3%	i	23µM*
COc1ccc2c(c1)c1c(c(=O)n(-c3ccc(C)cc3)c(=O)n1CC(=O)NCc1ccc(C)cc1)n2C	?	6.5µM*	0%	0%	.	7.3µM*
CC(OC(=O)c1ccc([N+](=O)[O-])o1)C(=O)Nc1nc(-c2ccc(F)c(F)c2)cs1 (configuration not stated)	-10%	21µM*	-31%	-1%	?	21µM*
O=C(Cn1nc(Cc2cccnc2)c2ccccc2c1=O)N1CCN(c2ccc(F)cc2)CC1	?	23µM*	-28%	1%	.	?
CCN(CC)S(=O)(=O)c1ccc2c(c1)N(CC(=O)Nc1c(C)cccc1C)C(=O)C1CCCN21 (configuration not stated)	.	-20%	-20%	-3%	.	-2%
CCCSc1ccc([C@@H]2[C@H]3C(=O)N(C)C(=O)[C@H]3[C@]3(C(=O)OC)CCCN23)cc1OC	2%	-15%	1%	0%	-11	-3%
CN(C)/[N+]([O-])=N/Oc1cc(F)c([N+](=O)[O-])cc1[N+](=O)[O-]	-10%	.	-11%	.	.	.
Cc1cc(C)n(-c2cc(N3CCN(S(=O)(=O)c4ccc(C)c(C)c4)CC3)ccc2[N+](=O)[O-])n1	-6%	?	6%	6%	-2	21µM*
CCOc1ccc(N(CC(=O)Nc2ccc(OC)cc2)S(=O)(=O)c2ccc(Cl)cc2)cc1	11%	.	2%	5%	.	.
CC(=O)Nc1cccc(C(=O)/C=C/c2ccc(F)cc2)c1	?	4.6µM*	13µM*	-5%	-192*	2.3µM*
CCCCn1cnc2c(=O)[nH]c(N)nc21	3%	-23%	-3%	4%	.	-5%
CC(=O)C1=C(c2cccc([N+](=O)[O-])c2)N(C(C)=O)n2c(C)nnc2S1	11µM*	1.8µM*	11µM*	-3%	-98*	4.6µM*
SMILES	TGFb inhibitor	TDP1 cell noCPT	HepG2 tox	TDP1 block	IL-1B inflam inh	DT40 TDP1 CPT
NS(=O)(=O)c1ccc(CCNc2ncnc3sccc23)cc1	-8%	5.8µM*	-22%	0%	8	7.3µM*
CCOc1cc(C(=O)N=c2sccn2C)cc(Br)c1OC	-2%	18µM*	-8%	1%[56.1 µM]	?	18µM*
COc1cccc2c1cc1c(=O)n(CC(=O)NCc3ccc(C)o3)nc(C)n12	-15%	-8%	-19%	3%	.	-3%
c1cncc(-c2nc3ccccn3c2Nc2ccc3c(c2)OCCO3)c1	-9%	12µM*	-26%	10%	-24	?
CC(C)c1nc(-c2ccccc2)c(-c2ccccc2)[nH]1	-1%	21µM*	1%	7%	-21	?
CCc1ccccc1NC(=O)CCCn1c(=O)c2cccn2c2ccccc21	?	16µM*	-31%	10%	.	?
COc1cc(OC)cc(C(=O)Nc2ccc3oc(-c4ccccc4C)nc3c2)c1	53%	?	-33%	1%[12.3 µM]	.	?
O=C1CCC(C(=O)N2CCCCO2)CN1CCc1ccccc1 (configuration not stated)	-3%	5%	0%	2%	0	-1%
Cc1cccn2c(=O)c(/C=C(\C#N)c3nc4ccccc4n3C)c(Oc3ccc(Br)cc3)nc12	11%	6.5µM*	10%	2%	.	10µM*
Cc1noc(C)c1C(=O)N(CC(C)C)c1nc2ccccc2s1	-28%	?	0%	-7%	15	?
Cc1ccc(C2(C)NC(=O)N(CC(=O)NC(=O)NC(C)(C)C)C2=O)cc1 (configuration not stated)	20%	-18%	11%	-8%	9	-1%
